Laboratory results reported in the supplement of paper PMC10105736.
Values without a mark were called inactive.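 How the source made its calls: active = MAPPIT score above the 99th percentile of random reference set scores in the same batch; inactive = at or below it.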

Key:
Assay in all cases: MAPPIT interaction score (arbitrary units); higher = stronger binary interaction signal, active = hit call of the paper
ArfGAP3 = details: MAPPIT configuration: N-N; pair source set: Curagen_high_conf
Description: (§1)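 MAPPIT in HEK293T cells: Drosophila bait and prey ORFs (from the FlyBi ORF collection) were co-transfected in quadruplicate, with two wells stimulated by erythropoietin. Interaction-dependent JAK-STAT activation was read out with a STAT-responsive firefly luciferase reporter. Positive calls use the 99th percentile of random reference set (RRS) scores within each batch […]. Batches Dvs01 and Dvs02 used the N-N configuration and Dvs04 the N-C configuration. Pairs come from FlyBi screens, CuraGen, DPiM, Finley Y2H, Lit-BM-16, Lit-BS-16 and RRS.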

Arc2 = details: MAPPIT configuration: N-N; pair source set: screen_1
Description: as §1

Arv1 = details: MAPPIT configuration: N-C; pair source set: RRS
Description: as §1

Arts = details: MAPPIT configuration: N-N; pair source set: Finley_Y2H
Description: as §1

Pu = details: MAPPIT configuration: N-N; pair source set: screen_1
Description: as §1

Vinc = details: pair source set: Lit-BM-16
Description: as §1

Adar = details: MAPPIT configuration: N-N; pair source set: RRS
Description: as §1

Art8 = details: MAPPIT configuration: N-N; pair source set: Curagen_high_conf
Description: as §1

BEAF-32 = details: MAPPIT configuration: N-N; pair source set: screen_1
Description: as §1

Atx-1 = details: MAPPIT configuration: N-C; pair source set: screen_4
Description: as §1

Ass = details: MAPPIT configuration: N-N; pair source set: Curagen_high_conf
Description: as §1

Atg16 = details: MAPPIT configuration: N-C; pair source set: Lit-BM-16
Description: as §1

Act57B = details: MAPPIT configuration: N-N; pair source set: screen_1
Description: as §1

Ald1 = details: pair source set: Lit-BM-16
Description: as §1

Arc1 = details: MAPPIT configuration: N-N
Description: as §1

CG34382 = details: MAPPIT configuration: N-N; pair source set: Curagen_high_conf
Description: as §1

CG8441 = details: MAPPIT configuration: N-N; pair source set: Lit-BS-16
Description: as §1

Pbgd = details: MAPPIT configuration: N-N; pair source set: DPIM
Description: as §1
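Further: HEK293T cells with Epo stimulation, STAT-responsive firefly luciferase reporter, fold induction versus unstimulated cells divided by the larger fold induction of two negative controls lacking either bait or prey.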

B1: CG16894 (protein)
chain: MWYSTVRNPSIALIKQGYHILAEYNLVKEELKNIYAIPSYACGLHWFGVIFVHSGIYAGSVFRFSILLPENFPADISLPTVVFSTEVLHPHICPQNKTLDLAHFLNEWRKDEHHIWHVLRYIQAIFADPEGSICTGQSSSGDLVIMDEVRNMNALNMLAKSRPEYIKRVQEQAILSRNLIYDRPPTEDPHYIIVEPYCAERHLKFMDQLKSPCWKEATSMDCSQPSEYLGHIDSSRQLDEEEANQVEKLHRGRIPEHQREESEVSL
MAPPIT interaction score (ArfGAP3): 0.483

B2: Arc2 (protein)
chain: MTQMSDEQFRIFIETIKSLGPIKEEPPSKGSFSNCTVRFSGQRDHDAVDEFINAVETYKEVEGISDKDALKGLPLLFKSIAVVWWKGVRRDAKTWSDALQLLRDHFSPTKPSYQIYMEIFETKQSYDEVIDSFICKQRALLAKLPEGRHDEETELDFIYGLMQPKYRESIPRHEVKTFRELLDRGRTVERTRH
MAPPIT interaction score (Arc2): 6.05 (active)

B3: Drak (protein)
chain: MFTEKGIFPIGDGLLDVDADRLKGLLVSCPDINEIYEVEQTPFARGKFAAVRRAIHKNTGSHFAAKFLKRRRRAQSSDKEIKHEIAVLMLCEGEDNIVNLNAVHETRSDTALLLELATGGELQTILDNEECLTEAQARHCMREVLKALKFLHDRSIAHLDLKPQNILLAGERIEDGLKLCDFGISRVVCEGINVREMAGTPDYVAPEVLQYEPLSLLTDIWSVGVLTYVLLSGFSPFGGDTKQETFLNISQCALTFPDNLFGGVSPVAIDFIRRALRIKPNDRMNATGCLDHIWLKDDCSLDRQIYLQPQSDAEEEEEEDVDDDVEDEEEEEQVEEEEEETQNVEEPTTEAPQQQQQPVQQHQLAKSGQIHSKPTHNGHHRANSGGSISKIPIATSKLQSTPSSETTTAIHTLTSNSNGHVHKPTQIVTPTRRASDSDKENTYTATFVKKPVATIQLGSSNGIEDATVVATLTLFPDAPTTPKVIRKTPTGESNGSATSVKALVKKFQLEDSSGSAVARRSGGAVTSSSGLHSPTTTSVRLNSIRRASEPLTTVYKKQTSQNGCSSTSNPSSSPGSSPTTSGSTATLLIHSQRLGNSTAPASHCVAVPATATATSSASSSNSSSGKSTSAAHHLHHHHMHHHHHHHHHHVVIAAKNAAAVAATNNLSLDQGIIC
MAPPIT interaction score (Arv1): 2.34

B4: CAP (protein)
chain: MEPGTIPSPVSAPVAAPVTPSAVAAPVQVVSPAAVAPAPAAPIAVTPVAPPPTLASVQPATVTIPAPAPIAAASVAPVASVAPPVVAAPTPPAASPVSTPPVAVAQIPVAVSAPVAPPVAATPTPVAPIPVAAPVIATPPVAASAPTPAAVTPVVSPVIATPPVVPANTTVPVAAPVAAVPAAVPVVAPVLAPAVAPAVAPVVAETPAPPPVAEIPVATIPECVAPLIPEVSVVATKPLAAAEPVVVAPPATETPVVAPAAASPHVSVAPAVETAVVAPVSASTEPPVAAATLTTAPETPALAPVVAESQVAANTVVATPPTPAPEPETIAPPVVAETPEVASVAVAETTPPVVPPVAAESIPAPVVATTPVPATLAVTDPDVTASAVPELPPVIAPSPVPSAVAETPVDLAPPVLPPVAAEPVPAVVAEETPETPAPASAPVTIAALDIPEVAPVIAAPSDAPAEAPSAAAPIVSTPPTTASVPETTAPPAAVPTEPIDVSVLSEAAIETPVAPPVEVTTEVAVADVAPPEAAADLIIEPVEPPAPIPDLLEQTTSVPAVEAAESTSSPIPETSLPPPNEAVASPEVAVAPITAPEPIPEPEPSLATPTEPIPVEAPVVIQEAVDAVEVPVTETSTSIPETTVEYPVAEKVLDPAITEAPVTTQEPDVANINDGAPATEITTPAVEIVTAAAEVSDTAIPLIDPPVPQEIAVAEIPETETKPAEVIVEQSTIPIEAPVPEVSKYAEPVISEAPAAEVPITAGDNPDNTSVGISEVVPTIAEKAVEEVPTSEIPEQSSSPSDSVPVAKITPLLRDLQTTDVSLLAIAATLDAIGEKLKDQKARNQQVMDRLCEIEKILGPPKSN
MAPPIT interaction score (Arts): 0.381
MAPPIT interaction score (Pu): -0.205
MAPPIT interaction score (Vinc; MAPPIT configuration: N-C): 2.37
MAPPIT interaction score (Vinc; MAPPIT configuration: N-N): 2.53

B5: GstZ2 (protein)
chain: MSTNLCPNASSSDIQPILYSYWRSSCSWRVRIAMNLKEIPYDIKPISLIKSGGEQHCNEYREVNPMEQVPALQIDGHTLIESVAIMHYLEETRPQRPLLPQDVHKRAKVREIVEIICSGIQPLQNLIVLIHVGEEKKKEWAQHWITRGFRAVEKALSTSAGKYCVGDEISMADCCLVPQVFNARRFHVDLRPYPIILRIDRELESNPAFRAAHPSNQPDCPPELPNK
MAPPIT interaction score (Adar): 0.0763

B6: Ntmt (protein)
chain: MTTTLEEQLSDKLQMMDETTDKVQGSSKQKDDSSIAASSDAKTASPSSSDSSTKVAAPESEFYNKAQKYWSEVPATVNGMLGGLGYISAIDIQGSNVFLREIRVPGNRLALDCGAGIGRVTRNLLIPRFSCVDLVEQDPAFADKAREYCTSEDGSRGKVGQIYNVGLQKFTPTQQYDLVWTQWVLGHLTDRDLVSFFRRIKQGLAPGAFLCLKENVSSSKKTVEDRNDSSVTRPLDSYEHFLKEAGFRIVRKVKQQNFPKGLFPVYMIACKPVSKE
MAPPIT interaction score (Art8): 3.74 (active)

B7: Sry-delta (protein)
chain: MDTCFFCGAVDLSDTGSSSSMRYETLSAKVPSSQKTVSLVLTHLANCIQTQLDLKPGARLCPRCFQELSDYDTIMVNLMTTQKRLTTQLKGALKSEFEVPESGEDILVEEVEIPQSDVETDADAEADALFVELVKDQEESDTEIKREFVDEEEEEDDDDDDEFICEDVDVGDSEALYGKSSDGEDRPTKKRVKQECTTCGKVYNSWYQLQKHISEEHSKQPNHICPICGVIRRDEEYLELHMNLHEGKTEKQCRYCPKSFSRPVNTLRHMRMHWDKKKYQCEKCGLRFSQDNLLYNHRLRHEAEENPIICSICNVSFKSRKTFNHHTLIHKENRPRHYCSVCPKSFTERYTLKMHMKTHEGDVVYGVREEAPADEQQVVEELHVDVDESEAAVTVIMSDNDENSGFCLICNTNFENKKELEHHLQFDHDVVLK
MAPPIT interaction score (BEAF-32): 4.3 (active)

B8: CG9132 (protein)
chain: MEYESVLIVKPEVFIYKIPPRASNRGYRAGDWNLKEPTWTGRMRLVAKGTAVVLKLEDKTSGALFANCPIDTYPGVAIEAVSDSSRYFVIRVQDDNGRSAFLGLGFGDRSDSFDLNVALQDHFKWVKNQEQIEKEKTEPKQELDLGFKEGETIKINMRITKKDGSEGSSRTGKNKGSSGVLPPPPGGLGKIAPPPAAAAANTTVRQSPGVSPAHRPAAGGSEWTDYASAGGNQGQQNSANANWVQF
MAPPIT interaction score (Atx-1): 2.48

B9: Git (protein)
chain: MCFASSIIEAHRKLFIAPPDLDHSDPATPTISTRSKMPRGKSRLQTEVCGDCGAGDPSWASINRGILLCADCCSVHRSLGRHISIVKSLRQGNWEPSVLNFVNSLNAHGANSVWEHHLLDGSTNSTGGKHVPRWRKPTPKDALHPTKSDFIKAKHVNLTFVLKPSLQDDDDGNGSAGCLEQELSRQLHASVRTSNLETSLRFLVQGADPNYYHEDKLSTPLHMAAKFGQASQIEMLLIYGADVNALDGNGMTPLELARANNHNTIAERLLDAMYDVTDRIITFLGGKKPDHASGRHMIIPDANGADISEQLKIARGKLQLVPNKMFEELVMDLYDEVDRRECEAIWSTSTLNADHATVPFLPANPFLSATRNQGRQKLARFNRAEFTGLLTDVLVDAMRRQNMANLRPMDAPVAGHQSLQSLPYANNSMLLGSFEQGGHDPNLSDDEPIYDPVASDDDYAPVPPMAQQAIVHTPPRSANSHNEMETLRKQLNDYKSEINQLKNVVQMLSSENTQLKSKFSSASNNSVYDEPLRIDLSLSSPDTEHEPLSLPEGGTANGESGSSNDSSNQSTIKRPASMYERRLVPNVAKGNTDIRNTTSMYQMAGDGKPFGEEVKVRSDLVTRRLKELIRAMQPVPEDQKQSIAPHGELIRSAVTDLIALYANLPPNASDPSRETLKLLTRQNILIQHECENLQKAIEADDKQAIQKNTLEVRDCAFHIASAIKTLVLQFY
MAPPIT interaction score (Ass): -0.0648

B10: Atg5 (protein)
chain: MAHDREVLRMIWEGQIGICFQADRDEIVGIKPEPFYLMISRLSYLPLVTDKVRKYFSRYISAEHQDGAVWFDFNGTPLRLHYPIGVLYDLLHPEEDSTPWCLTIHFSKFPEDMLVKLNSKELLESHYMSCLKEADVLKHRGLVISAMQKKDHNQLWLGLVNEKFDQFWAVNRRLMEPYGDLESFKNIPLRIYTDDDFTYTQKLISPISVGGQKKSLADLMAELSTPVRRAVGCRTHGIDLHEETQLQWMSEHLSYPDNFLHLSVDYKDV
MAPPIT interaction score (Atg16): 2.6

B11: CG12206 (protein)
chain: MAAITSNVSRLEPMRGISIIIESPEVATATPPPATTTATAEAEAATKQVAPTAKSNSNTEMSLKSQAAGMLLAFGDTAATAKDNLETSYDTAAKSTAAPETNKIYPQLLLRIGGEIAGATASAEAAASAATAAAATATSPTIISCNGEIAASQAAATAADTAATLQHNNTVKIQIESQGQQRTLGKQISVVKLNEGVEEMQQHMCYLVDTSGQYSPCETLDSGTGSDLENHPQQQQQPQQVRSPQLELHLQTTRLMVNEEADHKHSPLETPSPVPKRAYSLTDDSEECDESSNSSLSCDSLHSGGLLPTTLLRDIRFRERASGPLVTKINGRPLQFETDGYYTFHVREHENFRSFGSNSSTEYEAQHFTDEQPGEDFVGFRDIRTAGKLAGNSTIKSAKGTVRGVKNRVRNGVATFLQLQQPNVKNYMEKDVGKVVLYTTSMGIIRDTYAKCANVKKILRTLLIKFEERDIFMSVEYQQEMRERMQDETIRVPQLFVEGQLIGDANIVERLNESGELRQLLRPYKSIATAYTCQTCGGYRMLPCPACNGSKKSMHRNHFTAEFVALKCMNCDEVGLIKCPNC
MAPPIT interaction score (Act57B): 1.77

B12: Ald1 (protein)
chain: MTTYFNYPSKELQDELREIAQKIVAPGKGILAADESGPTMGKRLQDIGVENTEDNRRAYRQLLFSTDPKLAENISGVILFHETLYQKADDGTPFAEILKKKGIILGIKVDKGVVPLFGSEDEVTTQGLDDLAARCAQYKKDGCDFAKWRCVLKIGKNTPSYQSILENANVLARYASICQSQRIVPIVEPEVLPDGDHDLDRAQKVTETVLAAVYKALSDHHVYLEGTLLKPNMVTAGQSAKKNTPEEIALATVQALRRTVPAAVTGVTFLSGGQSEEEATVNLSAINNVPLIRPWALTFSYGRALQASVLRAWAGKKENIAAGQNELLKRAKANGDAAQGKYVAGSAGAGSGSLFVANHAY
MAPPIT interaction score (Ald1; MAPPIT configuration: N-C): 1.2
MAPPIT interaction score (Ald1; MAPPIT configuration: N-N): 4.7 (active)

B13: Arc1 (protein)
chain: MAQLTQMTNEQLRELIEAVRAAAVGAAGSAAAAGGADASRGKGNFSACTHSFGGTRDHDVVEEFIGNIETYKDVEGISDENALKGISLLFYGMASTWWQGVRKEATTWKEAIALIREHFSPTKPAYQIYMEFFQNKQDDHDPIDTFVIQKRALLAQLPSGRHDEETELDLLFGLLNIKYRKHISRHSVHTFKDLLEQGRIIEHNNQEDEEQLATAKNTRGSKRTTRCTYCSFRGHTFDNCRKRQKDRQEEQHEE
MAPPIT interaction score (Arc1; pair source set: screen_1): 4.55 (active)
MAPPIT interaction score (Arc1; pair source set: screen_2): 3.68 (active)
MAPPIT interaction score (CG34382): 0.00338
MAPPIT interaction score (CG8441): -0.34
MAPPIT interaction score (Pbgd): 0.22
